Screening data: PubChem BioAssay, several laboratories
SKKanGAS inh = S. pyogenes SKKanGAS growth inhibitors in kanamycin, primary screen, streptokinase expression inhibitor project, SKKanGAS strain, BacTiter-Glo luminescence; inhibition, % at 7.5 µM; 1.3% of 300,000 active; AID 1662, 2009; 6 h;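 active means mean replicate score, as percent of positive control median, at least 50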;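 further: strain carries kanamycin resistance gene driven by streptokinase promoter and grows in 40 µg/ml kanamycin; loss of luminescence reflects streptokinase promoter inhibition or plain growth inhibition; 0% = median of DMSO wells and 100% = positive control at its reference dose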
Beta cell apopt = inhibitors of cytokine-induced beta cell apoptosis, primary screen, luminescence. INS-1E cytokine-induced death, ATP luminescence, 48 h; percent of positive-control rescue, neutral wells zero. protection from apoptosis, % (concentration not given with the values). 0.8% of 300,000 active. AID 435005, 2010;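 active means Every replicate reaches about 75%, or at least half do and their mean reaches it too, limit read from the data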;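 further: 0% = cytokine-treated negative control wells and 100% = positive control rescue; higher means more ATP so stronger rescue from cytokine killing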
CSC inhib = cancer stem cell viability inhibitors, primary screen, luminescence; cancer stem cell-like cells viability; inhibition, % at 7.5 µM; 1.1% of 300,000 active; in the data active means inhibition above about 75%; tested in HMLE shEcad cells
GRIN3A LBD mod = binders of NR3A ligand-binding domain, primary screen, biophysical, differential scanning fluorimetry, uHTS; Glutamate receptor ionotropic, NMDA 3A (GRIN3A) ligand-binding domain; NR3A LBD differential scanning fluorimetry, Tm shift; 0% = protein alone, 100% = glycine-bound protein; Tm shift relative to glycine control, % at 25 µM; 2.5% of 340,000 active;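 active means melting temperature shift of at least 10% of the positive control shift, at one fixed dose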
Mdm2 MdmX PPI = inhibitors of human Mdm2-MdmX association, primary screen, cell-based, luminescence, split luciferase, SaOS-2, uHTS; 3% of 330,000 active; inhibition, % at 8 µM; AID 485346, 2010; SaOS-2 split-luciferase Mdm2/MdmX complementation; Protein Mdm4 (Homo sapiens) + E3 ubiquitin-protein ligase Mdm2 (Homo sapiens), …;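 active means inhibition of at least 50% at 8 µM in the primary screen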
Target sequence (O15151 whole entry, looked up): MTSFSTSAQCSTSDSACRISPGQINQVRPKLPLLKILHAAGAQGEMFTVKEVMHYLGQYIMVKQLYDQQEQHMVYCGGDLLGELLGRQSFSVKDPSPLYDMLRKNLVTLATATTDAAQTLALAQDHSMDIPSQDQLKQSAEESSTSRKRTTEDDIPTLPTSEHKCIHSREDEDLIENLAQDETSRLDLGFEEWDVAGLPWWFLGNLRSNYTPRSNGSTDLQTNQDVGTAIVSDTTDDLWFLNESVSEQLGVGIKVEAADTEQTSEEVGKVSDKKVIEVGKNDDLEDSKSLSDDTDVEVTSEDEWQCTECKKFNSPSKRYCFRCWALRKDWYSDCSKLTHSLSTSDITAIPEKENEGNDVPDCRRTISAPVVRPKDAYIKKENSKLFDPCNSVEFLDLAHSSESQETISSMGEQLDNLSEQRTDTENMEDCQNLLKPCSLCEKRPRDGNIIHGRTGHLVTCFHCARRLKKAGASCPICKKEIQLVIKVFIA
Target sequence (Q00987 whole entry, looked up): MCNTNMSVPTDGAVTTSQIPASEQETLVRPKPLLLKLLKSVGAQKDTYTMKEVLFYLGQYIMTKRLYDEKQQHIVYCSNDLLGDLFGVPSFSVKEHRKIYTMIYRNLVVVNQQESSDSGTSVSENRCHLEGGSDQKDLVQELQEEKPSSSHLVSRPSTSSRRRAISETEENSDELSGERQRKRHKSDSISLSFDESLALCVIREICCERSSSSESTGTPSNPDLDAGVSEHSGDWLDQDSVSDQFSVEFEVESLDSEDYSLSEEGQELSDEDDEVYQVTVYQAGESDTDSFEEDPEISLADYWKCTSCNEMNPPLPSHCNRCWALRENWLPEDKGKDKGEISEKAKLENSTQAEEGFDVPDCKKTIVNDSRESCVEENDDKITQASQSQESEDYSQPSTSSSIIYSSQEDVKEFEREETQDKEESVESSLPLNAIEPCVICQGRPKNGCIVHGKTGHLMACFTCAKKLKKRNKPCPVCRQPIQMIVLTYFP
MPTP block = mitochondrial permeability transition pore inhibitors, primary screen, biochemical, isolated mouse mitochondria, absorbance. Ca2+ swelling absorbance, 30 min. inhibition, % at 10 µM. 1.4% of 360,000 active;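 active means inhibition of 50% or more, scaled per plate between neutral and stimulator controls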;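 further: 0% = DMSO wells given calcium and 100% = 1 mM EGTA wells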
MPTP counter = fluorescence retest of MPTP screen hits in isolated mitochondria, single concentration | membrane potential, Rhodamine 123 fluorescence | inhibition, % at 10 µM | 78% of 5,000 active | shares compounds with MPTP block; in the data active means inhibition above about 22%;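 further: 0% = DMSO vehicle and 100% = positive control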
MPTP abs DR = mitochondrial permeability transition pore inhibitors, dose response, biochemical, absorbance, uHTS hits. isolated mitochondria swelling. 58% of 780 active. IC50, µM. shares compounds with MPTP block; in the data active means IC50 below about 20 µM
MPTP counter DR = fluorescent counter-screen in isolated mitochondria, dose response, counter-screen for MPTP inhibitor project, biochemical, fluorescence, uHTS hits; shares compounds with MPTP block; isolated mitochondria counterscreen, fluorescence read-out; IC50, µM; 49% of 780 active; in the data active means IC50 below about 80 µM
* = called active by the depositor; i = inactive; x = no result shown. This is a sample that favours compounds with a hit; in the whole collection about 6.9% have one here.

SMILES	SKKanGAS inh	Beta cell apopt	CSC inhib	GRIN3A LBD mod	Mdm2 MdmX PPI	MPTP block	MPTP counter	others
O=C(C=Cc1ccccc1O)c1ccccc1O	x	x	x	2.0	x	72.4*	89.5*
Nc1ccccc1SC(CC(=O)c1ccccc1)c1ccccc1 (centres undefined)	x	x	x	x	x	0.7	x
O=C(/C=C/c1ccc(O)c(O)c1)c1ccccc1O	-4.9	-3.4	43.9	25.0*	-73.9	73.3*	62.8*
Cc1cc(C)c2c(N)c(C(=O)c3ccccc3Cl)sc2n1	25.0	3.4	-1.9	-0.5	6.9	2.2	x
O=C(Nc1ccc2c(c1)CN(Cc1ccc(CO)o1)CC2)c1ccc(C(F)(F)F)cc1	19.7	4.8	5.7	-2.2	26.0	0.2	x
CN1/C(=C\C(=O)Nc2cccc(Cl)c2)C(C)(C)c2ccccc21	7.0	11.3	43.1	7.1	4.6	103.6*	81.9*
NS(=O)(=O)c1ccc(NC(=O)Nc2ccc(Cl)cc2)cc1	-3.8	9.7	3.4	4.6	-36.0	77.0*	84.8*
CN(Cc1ccc(F)cc1)C(=O)CNC(=O)c1ccc2c(c1)OCO2	-0.9	4.4	0.4	-0.6	7.4	1.0	x
COc1ccc(NS(=O)(=O)c2ccc(O)c(C(=O)OCC(=O)NC(C)C3CC4CCC3C4)c2)cc1 (centres undefined)	20.6	x	x	-5.3	4.2	-0.1	x
CC(=O)c1ccc(OCc2ccc(Oc3c(Cl)cccc3[N+](=O)[O-])cc2)cc1	11.1	0.6	14.9	-5.6	5.2	55.7*	35.7*
CCCCn1c(N)c(-c2nc3ccccc3s2)c2c([N+](=O)[O-])nn(C)c(=O)c21	13.2	14.9	9.4	-10.1	32.6	97.4*	-1.2	MPTP abs DR=12.1*;MPTP counter DR=6.21*
Fc1cc(F)c(C2SCCN2C(=S)Nc2cccc(C(F)(F)F)c2)c(F)c1 (centres undefined)	50.1*	-7.7	4.0	15.9*	8.8	74.0*	92.9*
Cc1cc(C)cc(Oc2nc(C(F)(F)F)nc3ccccc23)c1	30.4	7.3	42.3	0.5	20.6	80.3*	-4.2	MPTP abs DR=>100;MPTP counter DR=77.6*
CN(CCC(=O)c1ccccc1)CCC(=O)c1ccccc1	-4.1	-10.3	5.3	2.2	-16.6	-1.1	x
Oc1ccc(-c2csc(Nc3cccc4ccccc34)n2)cc1O	20.0	-7.6	8.2	7.1	-5.2	6.0	x
CCOc1ccccc1C1CC(=O)Nc2cc(OC)c(OC)c(OC)c21 (centres undefined)	-1.5	2.4	8.2	-1.7	43.9	0.4	x
CC(C)CCN(C(=S)Nc1cccc(C(F)(F)F)c1)C(C)c1ccccn1 (centres undefined)	4.5	-0.7	23.6	-6.1	20.7	63.1*	74.5*
CN(C)CCCNC(=O)CCc1nc2ccccc2c(=O)[nH]1	-2.2	-3.0	-5.7	-0.6	16.9	73.5*	5.5	MPTP abs DR=>100;MPTP counter DR=>80
N/C(=N\OC(=O)COc1ccc2ccccc2c1)c1cccnc1	-15.7	-6.4	9.4	-2.1	-36.5	60.8*	83.6*
CCN(C(=O)COC(=O)/C=C/c1c(C)nn(-c2ccccc2)c1C)c1c(N)n(Cc2ccccc2)c(=O)[nH]c1=O	x	x	x	-3.5	x	1.0	x
Nc1[nH]n(-c2ccccc2)c(=O)c1N=Nc1ccccc1	9.1	-3.4	22.7	-3.8	-140.9	1.2	x
CCC(=O)c1ccc(OCC(=O)OCC(=O)NCC2CCCO2)cc1 (centres undefined)	-1.5	-1.7	x	-1.3	-11.6	-0.2	x
Cc1cc(C)n2nc(SCC(=O)c3cc(C)n(-c4cc(C)on4)c3C)nc2n1	24.1	54.4	-7.9	0.4	25.3	80.6*	61.8*
N/C(=N\OC(=O)c1cccc(C(F)(F)F)c1)c1cnccn1	-7.4	-2.7	-16.7	-14.8	13.3	-0.6	x
O=C(NCc1cccc(C(F)(F)F)c1)c1cc(Cl)cc(Cl)c1	4.4	-2.6	12.6	0.9	2.0	100.1*	88.2*
SMILES	SKKanGAS inh	Beta cell apopt	CSC inhib	GRIN3A LBD mod	Mdm2 MdmX PPI	MPTP block	MPTP counter	others
CC(=O)c1sc(Nc2nc3ccc(F)cc3s2)nc1C	6.1	40.4	26.5	0.7	-89.1	70.9*	63.1*
O=C(Nc1ccc(Cl)c([N+](=O)[O-])c1)c1ccco1	4.2	-3.2	-8.0	-3.4	-1.8	0.5	x
Cc1ccc2c(c1)nnn2C1CCN(S(=O)(=O)c2ccc(C(=O)N3C(C)CCCC3C)cc2)CC1 (centres undefined)	1.8	106.1*	40.7	-5.6	25.9	98.3*	86.8*
N#C/C(=C\c1cccnc1)C(=O)Nc1ccc(Cl)cc1	2.4	-10.7	5.8	3.5	20.1	-2.6	x
O=C(Cn1c(COc2ccccc2)nc2ccccc21)Nc1cc(Cl)cc(Cl)c1	10.8	x	10.6	4.6	43.8	91.9*	93.9*
NS(=O)(=O)c1ccc(NC(=S)Nc2cc(Cl)c(Cl)cc2Cl)cc1	-4.1	-3.7	-4.6	-3.3	-8.1	88.0*	92.0*
COCCNC(=O)C1CC(c2ccccc2C(F)(F)F)=NO1 (centres undefined)	-5.6	10.9	-17.1	0.7	12.0	-0.1	x
Oc1[nH]c2ccccc2c1C=Nc1ccccc1	-7.5	3.0	-1.8	2.3	-76.0	3.8	x
COc1cc2c(cc1NC(=S)Nc1cccc(C(F)(F)F)c1)oc1ccccc12	0.5	10.0	50.5	29.2*	29.4	94.1*	79.5*
CCOC(=O)c1ccc(N2CCN(c3ccccc3F)CC2)c(NC(=O)Nc2ccccc2)c1	10.0	22.0	-5.0	7.4	9.4	96.0*	86.9*
COc1cc2ccccc2cc1C(=O)N(CCN(C)C)c1nc2c(C)cccc2s1	10.1	5.6	10.1	0.7	38.3	68.7*	-8.0	MPTP abs DR=i;MPTP counter DR=>80
Cc1ccc(NCC(=O)Nc2ccc(Br)cc2)cc1F	0.1	0.6	15.9	8.9	3.9	60.3*	70.3*
CCOC(=O)CNC(=O)N(C)[C@H]1C[C@H]2c3[nH]c4ccccc4c3CCN2C(=O)[C@H]1[C@H](C)O	x	x	x	x	x	-1.1	x
O=S1(=O)[C@H]2C[C@@H]3C=C[C@@]2(CN1Cc1cccc(F)c1)O3	7.0	-7.1	1.4	-2.7	9.3	0.6	x
COc1ccc(NC(=O)Nc2cccc(C(F)(F)F)c2)cn1	-25.6	1.1	15.1	26.0*	17.2	100.0*	89.9*
